# MARV entry inh – qHTS for inhibitors of binding or entry into cells for Marburg Virus; Marburg virus pseudotyped entry inhibition, cell reporter; Potency, µM (doses to about 37.8 µM), for inactives: top-dose activity change, negative = inhibition, hits mostly inhibitors; 1.8% of 300,000 active; AID 540276, 2011; calls by dose curve; tested in HEK293 cells; further: potency means the concentration at half of the fitted maximal effect; on the % scale 0 is the no-effect control and ±100 the full control effect
# HCMV inh – qHTS Assay for inhibitors of the human cytomegalovirus (HCMV) | HFF cells, HCMV-luciferase reporter, 72 h; active compounds read low | activity change, negative = inhibition, % at 57.5 µM | 4.5% of 410,000 active | AID 1259415, 2018; in the data active means activity change below about -60%; inconclusive means no clear call, values can overlap the other calls; inactive means above about -39%; further: on the % scale 0 is the no-effect control and ±100 the full control effect
#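 Compounds were evaluated in HFFs infected with an HCMV luciferase reporter virus (MOI 1 PFU/cell). Luciferase in lysates collected 72 h post infection served as the replication measure.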
# LASV entry inh – qHTS for Inhibitors of binding or entry into cells for Lassa Virus | Lassa virus pseudotype entry inhibition, cell reporter | Potency, µM (highest dose often 37.9 µM), for the others: top-dose activity change, negative = inhibition, usual class: inhibitors | 1.2% of 300,000 active; calls by dose curve; tested in HEK293 cells; further: potency means the concentration at half of the fitted maximal effect; on the % scale 0 is the no-effect control and ±100 the full control effect; nearly all actives have a fitted effect of over 50% in size
# HCV inhibitor – qHTS Assay for Inhibitors of Hepatitis C Virus (HCV). Huh7.5.1 HCVcc-Cre infection, luciferase reporter, 44 h. AID 651820, 2012. Potency, µM (series often up to 41.8 µM), for the others: at the top dose activity change, negative = inhibition, most hits filed as inhibitors. 3.4% of 340,000 active; active means well fitted inhibition curve with a large enough effect; inconclusive means small, poorly fitted or top-dose-only effect, or another doubt; inactive means no such curve, though single readings can be large or run the other way; further: potency means the concentration at half of the fitted maximal effect; on the % scale 0 is the no-effect control and ±100 the full control effect
#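 Reporter virus HCVcc-Cre (~0.5 moi) infects cells exposed to compound; seeding density 1,000 cells/well with 4 h settling beforehand. Luminescence, 15 sec read, taken 44 h post-infection following a 15 min RT substrate incubation.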
# SARS PLpro yeast – qHTS of Yeast-based Assay for SARS-CoV PLP; S. cerevisiae expressing SARS-CoV PLpro, growth rescue; Potency, µM (titrated, usually from 32.9 µM), inactives show at the top dose activity, positive = growth rescue, usual class: activators; 0.19% of 330,000 active; AID 485353, 2010; calls by dose curve; further: potency means the concentration at half of the fitted maximal effect; 0% is about no effect; nearly all actives have a fitted effect of over 55% in size
# FMDV inh – High Throughput Screening for Foot and Mouth Disease Virus Antivirals; 1.2% of 410,000 active; FMDV antiviral cell-based qHTS; AID 1159524, 2015; Potency, µM (titrated, usually from 57.9 µM), inactives show at the highest dose activity change, negative = inhibition, usual class: inhibitors; calls by dose curve; tested in HEK293T cells; further: read-out not given here; potency means the concentration at half of the fitted maximal effect; on the % scale 0 is the no-effect control and ±100 the full control effect; nearly all actives have a fitted effect of over 45% in size
# Starred values were filed as active, the others as inactive; ? = inconclusive; . = no result given; [ ] = remark or other dose. Hits are enriched below; roughly 8% of the tested compounds scored in any of these assays.
SMILES,MARV entry inh,HCMV inh,LASV entry inh,HCV inhibitor,SARS PLpro yeast,FMDV inh
CCN1CCc2c(sc(NC(=O)Cc3ccccc3)c2C(N)=O)C1,.,?,.,-13.6%,-1.3%,?
COc1ccc(NC(=S)NC(NC(=O)c2cccc(C)c2)C(Cl)(Cl)Cl)c([N+](=O)[O-])c1 (stereo not given),?,-10.9,?,?,0.5%,-2.9%
O=C(O)c1cccc(Sc2cc(Cl)ccc2C(=O)O)c1,.,7.8,.,13.7%,0.9%,17.8%
O=C(CCCN1CCC(C(O)c2ccc(F)cc2)CC1)c1ccc(F)cc1 (stereo not given),.,6.1,.,.,.,-21.0%
Cc1c(-c2cccc(NC(=O)c3ccco3)c2)nc2ncccn12,5.4%[46.1 µM],-76.0*,9.4%,?,0.0%,-1.8%
CC(=O)Nc1ccc(S(=O)(=O)N2CCN(c3ncccn3)CC2)cc1,.,9.0,.,-12.5%,0.3%,?
O=C(C1CCCCC1)N1CCN(c2ccnc3cc(Cl)ccc23)CC1,?,-82.8*,7.94µM*,?,-4.5%,28.2µM*
CN1C(=O)C(CCC(N)=O)NC1=S (stereo not given),13.8%[14.2 µM],-30.5,7.5%,16.0%,2.4%,-11.5%
Cc1noc(C)c1-c1ccc(C(=O)NCc2ccc(Cl)cc2)c2occc12,.,11.0,.,.,.,9.5%
OCCC1CN(CC#Cc2ccccc2)CCN1C1CCCC1 (stereo not given),0.9%[46.1 µM],-37.1,-21.7%[46.1 µM],-4.3%,0.0%,-12.6%
CN1CCc2cc(O)c(O)cc2[C@H](c2ccccc2)C1,-9.5%,.,.,.,.,.
COc1ccc(NC(=O)c2sc3nc4c(cc3c2N)N2CCC4CC2)cc1OC,.,-3.8,?,.,.,?
COc1cc(OC)c(OC)cc1/C=N/Nc1ncnc2c1[nH]c1ccccc12,?,-6.9,-17.0%,10µM*,27.1%,-23.4%
O=C(Nc1cc(Cl)ccn1)C1CCN(S(=O)(=O)c2cccs2)CC1,?,-73.2*,?,?,0.9%,?
COc1ccc(C)cc1NC(=O)N1CCCn2nc(C)cc21,.,-12.4,7.0%[46.1 µM],.,.,-6.2%
O=C(Nc1ccc(CN2CCS(=O)(=O)CC2)cc1)c1ccc(Cl)cc1,-18.8%[46.1 µM],?,-21.1%,10µM*,-3.0%,-21.4%
Cc1cc2nc(-c3ccc(NC(=O)c4ccc(OCC(C)C)cc4)cc3)oc2cc1C,.,14.7,13.9%[46.1 µM],.,.,6.1%
CCOC(=O)C1CCN(C(=O)c2ccccc2CCc2ccccc2)CC1,.,106.0,.,-1.5%,-0.8%,1.0%
COc1ccc([C@@H]2[C@@H](C(=O)N3CCOCC3)CC(=O)N2C(=O)Nc2ccc(C)c(Cl)c2)cc1,.,11.0,.,.,.,.
NC(=O)CSc1nc(C23CC4CC(CC(C4)C2)C3)nc2ccccc12,.,-35.8,.,3.4%,-2.2%,-14.5%
O=[N+]([O-])c1ccc(/C=N/NC(=S)Nc2ccccc2)o1,23.8%,-26.3,14.3%,-9.9%,-94.1%,-4.1%
CC(=O)c1ccc(Oc2ccc(C(=O)c3ccc(C)c(C)c3)cc2[N+](=O)[O-])cc1,?,19.0,1.46µM*,3.8%,7.9%,0.0%
CCOC(=O)c1cn(-c2ccccc2)nc1-c1cccnc1,?,41.2,2.6%,10µM*,28.3%,-10.0%
Cc1ccc(S(=O)(=O)Nc2ccc(S(=O)(=O)Nc3nccs3)cc2)cc1C,-0.5%[46.1 µM],-24.1,18.4%[46.1 µM],-10.6%,27.8%,47.7%
COc1ccc(-c2c(C(=O)c3ccccc3)[nH]c(N)c2C(=O)c2ccccc2)cc1OC,.,-70.4*,.,.,.,-22.3%
SMILES,MARV entry inh,HCMV inh,LASV entry inh,HCV inhibitor,SARS PLpro yeast,FMDV inh
CC(C)c1ccc2occ(CC(=O)N(Cc3ccc(F)cc3)C3CCS(=O)(=O)C3)c2c1 (stereo not given),-26.9%[46.1 µM],-64.5*,0.6%[46.1 µM],.,.,-23.8%
C/C(=N\NC(=O)c1nnn(-c2nonc2N)c1CN(C)c1ccccc1)c1ccccn1,.,.,.,4.47µM*,10.8%,-10.4%
CC(C)(CO)NC(=O)Nc1ccc(Cl)c(Cl)c1,23.6%[46.1 µM],-30.2,?,?,-0.3%,6.5%
COCCN(C(=O)CCC(=O)Nc1cc(C)on1)C(C(=O)NC1CCCC1)c1ccccc1C (stereo not given),17.6%[46.1 µM],-14.1,22.6%[46.1 µM],-9.1%,0.8%,24.3%
CN(C)c1ccc(C(=O)c2ccc(N(C)C)c3ccccc23)cc1,?,-80.0*,0.251µM*,11.2µM*,-10.1%,42.4%
CNC[C@@H]1Oc2cc(Br)ccc2S(=O)(=O)N([C@@H](C)CO)C[C@H]1C,.,6.7,.,.,.,-8.0%
Cc1cc(-c2ccc(C)c(S(=O)(=O)NCc3cccs3)c2)on1,.,0.0,-27.6%[46.1 µM],.,.,40.6%
CCN1CCC(O)(/C=C/c2ccc(C(C)C)cc2)C(C(=O)/C=C/c2ccc(C(C)C)cc2)C1 (stereo not given),?,-61.0*,14.1µM*,7.94µM*,.,31.6µM*
O=C(O)C1C2C=CC(O2)C1C(=O)Nc1cccc(C(F)(F)F)c1 (stereo not given),.,31.1,.,11.9%,-12.8%,0.3%
COc1ccc(/C=C/C(=O)c2ccc3c(c2)OCCO3)cc1[N+](=O)[O-],?,178.4,-6.1%,31.6µM*,8.7%,?
COC(=O)c1cc(=O)n(-c2ccc(F)cc2)c(=Nc2ccc(F)cc2)s1,?,64.4,-16.6%,?,-67.2%,22.4µM*
C=CCN(C(=O)c1csnn1)C(C(=O)NC1CCCC1)c1ccc(OC)cc1 (stereo not given),9.3%[46.1 µM],-12.3,?,9.6%,2.6%,13.9%
CCN(CC)S(=O)(=O)c1cc(NC(=O)c2ccc(Br)s2)ccc1C,?,-82.7*,?,10µM*,0.6%,?
Cc1nnc(N2CCN(c3cccc(Cl)c3)CC2)c2c1nnn2Cc1ccc(F)cc1,7.6%[46.1 µM],12.2,6.3%[46.1 µM],.,.,?
O=C(CC1CCCCC1)c1c(O)c2ccccc2oc1=O,5.6%,-68.1*,0.4%,-0.4%,-21.2%,7.7%
COc1cc2c(cc1OC)CN(S(=O)(=O)/C=C/c1ccccc1)CC2,?,-24.7,1.26µM*,-3.0%,0.7%,-6.4%
O=C(CCn1c(=O)c2cccn2c2cccnc21)N1CCN(c2cccc(Cl)c2)CC1,?,-2.1,?,11.2µM*,-2.7%,?
O=C(CCn1c(=O)c2cccn2c2cccnc21)NCc1ccc(F)cc1,.,-37.0,7.8%[46.1 µM],.,.,3.2%
CC(=O)c1cccc(NC(=O)c2ccc3c(c2)c(C)c(C)n3Cc2ccc(Cl)cc2)c1,.,?,-0.8%[46.1 µM],.,.,-11.9%

# Source: PubChem
